From PubChem BioAssay (NCI) come the findings set out here.

This is part of a sample that, as a whole, favours compounds with a hit. Of some 83,000 tested, about 20% had one in any assay.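 Compound tested at a single concentration for 48 hours in 96-well plates; a percent growth value below 10 was scored as active.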 Values without a mark were called inactive. Activity calls are given as the source filed them.

Among the test systems are NCI-H23 lung; NCI-H226 lung; NCI-H322M lung; HOP-62 NSCLC; NCI-H460 lung; NCI-H522 lung; A549/ATCC NSCLC; 786-0 renal; COLO 205 colon; DU-145 prostate.
What all share (assay): NCI-60 one-dose screen, 48 h (100 = growth as untreated, 0 = no growth, -100 = all killed)
What all share (settings): 10 µM

With `COc1ccc(/C=C2/CN(CCC#N)C/C(=C\c3ccc(OC)cc3)C2=O)cc1`, the growth with NCI-H23 lung is 31.1%; with NCI-H226 lung, -6.76% (active); in the experiment on NCI-H322M lung, 76%; in the experiment on HOP-62 NSCLC it was -38% (active); with NCI-H460 lung, 2.6% (active); in the experiment on NCI-H522 lung, -28% (active). Further, the growth with A549/ATCC NSCLC was -4.55% (active); in the experiment with 786-0 renal, -14.3% (active); in the experiment with COLO 205 colon it was -52.3% (active); in the experiment with DU-145 prostate it was 5.29% (active).

For `O=C(CCCCC[P+](c1ccccc1)(c1ccccc1)c1ccccc1)NC(COC(=O)C(Cl)Cl)(COC(=O)C(Cl)Cl)COC(=O)C(Cl)Cl`, the growth was 108% with NCI-H23 lung; 102% with NCI-H226 lung; 99.5% in the experiment with NCI-H322M lung; 96.1% with HOP-62 NSCLC; 106% with NCI-H460 lung; 126% with NCI-H522 lung. The growth with A549/ATCC NSCLC was 96.5%; in the experiment on 786-0 renal, 99.6%; with COLO 205 colon it was 98.1%; with DU-145 prostate it was 114%.

Turning to `COc1ccc2c(c1)nc(N)c1c3cccnc3cn21`, the growth in the experiment on NCI-H23 lung is 33.9%; in the experiment with NCI-H226 lung, 69.4%; with NCI-H322M lung, 72.5%; with HOP-62 NSCLC it was 42%; in the experiment with NCI-H460 lung, 1.19% (active); in the experiment with NCI-H522 lung, -2.48% (active). Besides, the growth is 11.8% in the experiment with A549/ATCC NSCLC, 22.7% with 786-0 renal, -31.5% (active) in the experiment with COLO 205 colon and 5.32% (active) with DU-145 prostate.

Regarding `Clc1ccc2c(NCCCNc3nccc(Nc4ccc(Br)cc4)n3)ccnc2c1`, the growth in the experiment on NCI-H23 lung was 46.8%; with NCI-H226 lung it was 90.1%; in the experiment with NCI-H322M lung it was -19.9% (active); with HOP-62 NSCLC, 1.45% (active); in the experiment on NCI-H460 lung, -45.9% (active); in the experiment with NCI-H522 lung, -83.2% (active). The growth in the experiment on A549/ATCC NSCLC is -71.7% (active); in the experiment with 786-0 renal it was -98.9% (active); in the experiment on COLO 205 colon it was -84.3% (active); in the experiment on DU-145 prostate, 9.83% (active).

Take `CCOC1(OCC)OC(c2ccccc2)=C(C#N)C(/C=C\c2ccccc2)C1(OCC)OCC` (stereo not given): the growth with NCI-H23 lung was 82.4%; in the experiment with NCI-H226 lung, 81.2%; in the experiment on NCI-H322M lung, 84.3%; in the experiment on HOP-62 NSCLC it was 91.5%; in the experiment with NCI-H460 lung, 81.8%; with NCI-H522 lung, 82.3%. For the same molecule, the growth in the experiment on A549/ATCC NSCLC is 82.5%; with 786-0 renal, 87.4%; in the experiment on COLO 205 colon, 88.9%; in the experiment with DU-145 prostate it was 89.7%.

As for `COc1cc(/C=C2\Oc3cc(OCC(=O)c4ccccc4)ccc3C2=O)cc(OC)c1OC`, the growth was 105% with NCI-H23 lung; 104% with NCI-H226 lung; 126% with NCI-H322M lung; 2.36% (active) in the experiment with HOP-62 NSCLC; 93% in the experiment with NCI-H460 lung; 105% in the experiment on NCI-H522 lung. The growth with A549/ATCC NSCLC is 118%; with 786-0 renal it was -45.9% (active); in the experiment with COLO 205 colon, 146%; with DU-145 prostate, 94.9%.

As for `CS(=O)(=O)Nc1cccc(-c2cc(-c3ccccc3Cl)c(C#N)c(N)n2)c1`, the growth is 38.7% in the experiment with NCI-H23 lung; 53.4% in the experiment on NCI-H226 lung; 51.8% in the experiment with NCI-H322M lung; 45.8% in the experiment on HOP-62 NSCLC; 5.56% (active) in the experiment with NCI-H460 lung; -7.33% (active) with NCI-H522 lung. The growth in the experiment on A549/ATCC NSCLC was 29.4%; in the experiment with 786-0 renal it was 46.7%; with COLO 205 colon, -0.179% (active); in the experiment on DU-145 prostate, 8.95% (active).

Turning to `COc1cc(Cc2cc(-c3ccc(Cl)cc3)n[nH]c2=O)ccc1O`, the growth in the experiment with NCI-H23 lung is 83.5%; with NCI-H226 lung, 224%; in the experiment on NCI-H322M lung, 119%; in the experiment with HOP-62 NSCLC it was 104%; in the experiment on NCI-H460 lung, 74.2%; with NCI-H522 lung, 105%. Besides, the growth was 58.6% in the experiment with A549/ATCC NSCLC, 103% with 786-0 renal, 111% in the experiment with COLO 205 colon and 128% in the experiment with DU-145 prostate.

On to `CCCC#CCN(CC)CC`, for which the growth in the experiment on NCI-H23 lung is 111%; in the experiment on NCI-H226 lung, 107%; in the experiment with NCI-H322M lung, 108%; in the experiment with HOP-62 NSCLC it was 117%; in the experiment on NCI-H460 lung, 107%; in the experiment with NCI-H522 lung, 97.6%. Besides, the growth with A549/ATCC NSCLC is 93.8%; in the experiment on 786-0 renal, 100%; in the experiment on COLO 205 colon it was 110%; with DU-145 prostate it was 123%.

In the case of `COc1ccc(-c2ccc3cc(C(=O)Nc4ccc(O)c(C(=O)/C=C/c5cc(OC)c(OC)c(OC)c5)c4)ccc3c2)cc1`, the growth is 94.3% in the experiment on NCI-H23 lung; 82.5% in the experiment on NCI-H226 lung; 100% with NCI-H322M lung; 114% with HOP-62 NSCLC; 95.9% in the experiment with NCI-H460 lung; 87.7% in the experiment on NCI-H522 lung. Moreover, the growth in the experiment on A549/ATCC NSCLC is 92.6%; with 786-0 renal, 102%; in the experiment on COLO 205 colon it was 109%; in the experiment with DU-145 prostate, 102%.

`O=C(Nc1ccc(Cl)cc1)N1NC(c2ccc(Cl)cc2)C=C1c1ccccc1` (stereo not given): the growth was 104% in the experiment with NCI-H23 lung; 109% in the experiment with NCI-H226 lung; 90.8% with NCI-H322M lung; 93.4% in the experiment with HOP-62 NSCLC; 105% in the experiment with NCI-H460 lung; 98.4% in the experiment with NCI-H522 lung. The growth with A549/ATCC NSCLC was 89.9%; with 786-0 renal, 92.1%; in the experiment on COLO 205 colon it was 99.3%; in the experiment with DU-145 prostate, 102%.

Turning to `COc1ccc(CN2CCC(N3CCCC3=O)c3cc(Cl)ccc32)cc1` (stereo not given), the growth is 96% with NCI-H23 lung; 114% in the experiment with NCI-H226 lung; 104% in the experiment on NCI-H322M lung; 98.3% with HOP-62 NSCLC; 110% in the experiment with NCI-H460 lung; 75.6% with NCI-H522 lung. Further, the growth in the experiment on A549/ATCC NSCLC is 104%; with 786-0 renal it was 109%; with COLO 205 colon, 110%; in the experiment on DU-145 prostate, 116%.

Turning to `c1ccc2c(c1)oc1c3c(ccc12)NCCC3`, the growth in the experiment on NCI-H23 lung was 86%; with NCI-H226 lung it was 90.9%; in the experiment on NCI-H322M lung, 91.8%; in the experiment with HOP-62 NSCLC, 97.6%; in the experiment on NCI-H460 lung, 99%; with NCI-H522 lung, 80.9%. Besides, the growth with A549/ATCC NSCLC is 90.3%; in the experiment on 786-0 renal, 90.5%; with COLO 205 colon it was 114%; with DU-145 prostate it was 103%.
